Compounds with a hit are over-represented: about 1% of the library has one in this group of screens.
TRPML1 agonist: human mucolipin-1 channel agonism. Q9GZU1. TRPML1-expressing cells, Ca2+ dye fluorescence, FDSS. activation, % (no concentration beside the values). 410,000 tested, 0.12% active; in the data active = activation above about 50%; inconclusive = mostly about 30% to 49%; also: 0% is about no effect
Target sequence (Q9GZU1 whole entry, looked up): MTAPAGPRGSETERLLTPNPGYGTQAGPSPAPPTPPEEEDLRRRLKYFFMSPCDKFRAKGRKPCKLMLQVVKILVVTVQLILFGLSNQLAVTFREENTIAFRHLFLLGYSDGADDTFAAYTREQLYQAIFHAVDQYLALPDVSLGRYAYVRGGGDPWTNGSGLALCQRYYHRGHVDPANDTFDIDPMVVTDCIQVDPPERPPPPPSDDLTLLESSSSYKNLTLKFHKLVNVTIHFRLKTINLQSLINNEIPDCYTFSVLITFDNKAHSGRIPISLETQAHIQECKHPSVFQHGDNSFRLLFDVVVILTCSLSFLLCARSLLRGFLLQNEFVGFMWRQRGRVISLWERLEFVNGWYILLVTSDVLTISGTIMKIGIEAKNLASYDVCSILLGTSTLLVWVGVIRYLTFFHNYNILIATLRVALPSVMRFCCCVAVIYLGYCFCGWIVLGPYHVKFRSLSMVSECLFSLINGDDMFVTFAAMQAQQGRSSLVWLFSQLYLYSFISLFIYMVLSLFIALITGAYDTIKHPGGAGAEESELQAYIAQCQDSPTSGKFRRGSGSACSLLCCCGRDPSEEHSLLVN
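Calcium fluorescence on an FDSS kinetic reader gave the read-out. Tet-induced TRPML1-DL cells were plated overnight, dye-loaded (Ca8 with quencher, 45-90 min, room temperature, dark), then read 110 s after compound addition, and again 110 s after 4uM final 54-4 (EC80).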
GRP78 ERSR act: ER stress response induction in glioma. U87-MG GRP78 promoter luciferase reporter, 16 h. Potency, µM, inactives show at the highest dose activation, hits mostly activators. 420,000 tested, 0.02% active; active = well fitted activation curve with a large enough effect; inconclusive = small, poorly fitted or top-dose-only effect; inactive = no such curve, though single readings can be large or run the other way; also: potency is read from the fitted curve at half-maximal effect; series mostly up to about 76 µM; % of control where 0% means no effect; nearly all actives have a fitted effect of over 35% in size
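Stably transfected U87-MG glioma cells carrying a GRP78-based luciferase sensor; 16 h compound incubation. Luminescence end-point read 10 min after Bright-Glo addition at room temperature.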
hERG WT inh: inhibitors of human wildtype KCNH2 potassium channel. 340,000 tested, 0.37% active. Q12809. activity change, % at 1.84 µM. U2OS, BacMam KCNH2, thallium flux FluxOr; hits give low values;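 active = maximum activity change below -70%; inconclusive = maximum activity change between -70% and -50%; inactive = maximum activity change above -50%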; also: % is scaled to controls: 0 for no effect and ±100 for the full control effect
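U2OS cells transduced with wild-type KCNH2 virus are loaded with FluxOr dye for 45 min, and thallium flux is measured in kinetic reads before and after stimulation buffer. Rate constants are normalized to DMSO controls.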
TSG101-PTAP inh: blocks PTAP/TSG101 interaction to inhibit HIV-1 budding; Q99816; Fluorescence polarization, FITC-PTAP peptide / Tsg101 binding; Potency, µM (top dose mostly 115 µM), without a hit: at the highest dose activity change, negative = inhibition, actives largely listed as inhibitors; 340,000 tested, under 10 active; AID 493005; active = well fitted inhibition curve with a large enough effect in the main read-out, with a control signal flat, not every such curve was filed as active; inconclusive = small, poorly fitted or top-dose-only effect, or effect the other way, or a change in a side signal; inactive = no such curve, though single readings can be large or run the other way; also: potency is read from the fitted curve at half-maximal effect; % of control where 0% means no effect
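FP read-out: FITC-PTAP peptide, 50 nM final, binding Tsg101 binding domain, 10 uM final; 20 min, r.t.; 10 mM HEPES pH 7.5, 0.15 M NaCl, 0.01% Tween 20, 3 mM EDTA, 0.1 mM TCEP.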
KCNH2 3.1 block: KCNH2 3.1 (human) potassium channel inhibition | U2OS KCNH2 3.1, thallium flux FluxOr; hits give low values | activity change, % (tested at about 1.8 µM) | 340,000 tested, 0.95% active | AID 720553;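 active = maximum activity change below -70%; inconclusive = maximum activity change from -70% to -50%; inactive = maximum activity change above -50%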;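 also: thallium influx rate constant from kinetic fluorescence after stimulation buffer; % is scaled to controls: 0 for no effect and ±100 for the full control effect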
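Virally transduced U2OS (3.1 isoform, 4 h infection in dark at RT) → overnight 37 C → FluxOr + Red40 in HBSS/HEPES, 45 min → stimulation buffer, 2 min kinetic read → rate constant vs DMSO controls.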
TRPML1 inh: blocks the human TRPML1 channel. Q9GZU1. TRPML1-inducible cells, Ca2+ dye fluorescence, FDSS; hits give low values; inhibition of EC80 agonist-evoked calcium signal. activity change, negative = inhibition, % (no concentration beside the values). 390,000 tested, 0.02% active. AID 624415; in the data active = activity change below about -50%; inconclusive = between about -30% and that limit;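 also: stimulus is agonist 54-4 at its EC80 concentration; % is scaled to controls: 0 for no effect and ±100 for the full control effect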
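Tet-induced TRPML1-DL cells loaded with Ca8 no-wash calcium dye were read kinetically on FDSS. Compound addition was followed by EC80 agonist 54-4 (4 uM final); inhibition was read over 110 s.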
* marks the source's active call; other numbers are inactive results.

O=C1CCN(CCc2ccccc2)CCN1[C@H](COc1ccccc1)Cc1ccccc1 was read as TRPML1 agonist 1, GRP78 ERSR act 7%, hERG WT inh -257*, TSG101-PTAP inh -5%, KCNH2 3.1 block -100* and TRPML1 inh 97.
Screening Nc1ccc(-c2c3ccc(=O)cc-3oc3cc(O)ccc23)c(C(=O)O)c1 returned TRPML1 agonist 84*, GRP78 ERSR act -1%, hERG WT inh -13, TSG101-PTAP inh inconclusive, KCNH2 3.1 block -13 and TRPML1 inh -2.
`C[C@H](CO)N1C[C@H](C)[C@@H](CN(C)Cc2ccc(Oc3ccccc3)cc2)Oc2ccc(NC(=O)Cn3cnnn3)cc2C1=O` gave TRPML1 agonist 0, GRP78 ERSR act -3%, hERG WT inh -273*, TSG101-PTAP inh 1%, KCNH2 3.1 block 10 and TRPML1 inh 19.
O=C(NCc1ccccn1)c1cnn(-c2ncc3c(n2)-c2ccccc2CC3)c1C1CC1 was read as GRP78 ERSR act -3%.
CC(C)(C)C(=O)NC(=S)NNC(=O)C(c1ccccc1)c1ccccc1 was read as GRP78 ERSR act 22µM*, hERG WT inh -7, TSG101-PTAP inh 0% and KCNH2 3.1 block 17.
Screening CCOC(=O)C1(CCOc2ccccc2)CCN(Cc2cccn2-c2cccnc2)CC1 returned TRPML1 agonist 2, GRP78 ERSR act -5%, hERG WT inh 33, TSG101-PTAP inh -2%, KCNH2 3.1 block 2 and TRPML1 inh 33.
`COc1ccc(-n2c(CNC(=O)c3c(-c4ccccc4)noc3C)nnc2SC)cc1` gave GRP78 ERSR act -4%.
For Cc1ccc(C(=O)CSc2nnc(COc3ccc(C#N)cc3)n2-c2ccccc2)cc1 the results were TRPML1 agonist 1, GRP78 ERSR act -4%, hERG WT inh 8, TSG101-PTAP inh -4%, KCNH2 3.1 block -17 and TRPML1 inh 5.
For O=C(c1cnn(-c2ccc(F)cc2)c1-n1cccc1)N1CCN(c2ccccc2)CC1 the results were TRPML1 agonist 1, GRP78 ERSR act -2% and TRPML1 inh -9.
`CCCn1c(N)c(C(=O)CN(C)CC(=O)Nc2cccc(F)c2)c(=O)[nH]c1=O` gave TRPML1 agonist 0, GRP78 ERSR act -4%, hERG WT inh -20, TSG101-PTAP inh -1%, KCNH2 3.1 block -79* and TRPML1 inh -1.
C/C(=N\Nc1ccc([N+](=O)[O-])cc1[N+](=O)[O-])c1ccc(-n2nncc2C(C)(C)C)cc1 was read as TRPML1 agonist 76*, GRP78 ERSR act -1%, hERG WT inh -2, TSG101-PTAP inh 0%, KCNH2 3.1 block 3 and TRPML1 inh -2.
For Cc1ccc(NC(=O)/C(=C\c2cccc([N+](=O)[O-])c2)NC(=O)c2cccs2)cc1 the results were TRPML1 agonist 1, GRP78 ERSR act -3%, hERG WT inh 4, TSG101-PTAP inh -3%, KCNH2 3.1 block -84* and TRPML1 inh -8.
`O=C(CNC(=S)N(CCCN1CCOCC1)Cc1cccs1)NCc1ccccc1Cl` gave TRPML1 agonist 0, GRP78 ERSR act -10%, hERG WT inh -113*, TSG101-PTAP inh 0%, KCNH2 3.1 block -123* and TRPML1 inh -11.
For COc1ccc(OC)c(CN2CCOc3ccc(CN4CCC(O)(c5cccnc5)CC4)cc3C2)c1 the results were GRP78 ERSR act -3%.
For CN1CCCN(C(=O)[C@@H]2C[C@@H](Sc3nc4ccccc4[nH]3)CN2Cc2ccc(-c3ccccc3)cc2)CC1 the results were GRP78 ERSR act -5%.
CCNC(=S)NC1CC2CCCC(C1)N2Cc1ccc(C)cc1 (stereo not drawn) was read as TRPML1 agonist 2, GRP78 ERSR act 0%, hERG WT inh 15, TSG101-PTAP inh 1%, KCNH2 3.1 block -44 and TRPML1 inh -7.
`Cc1cc(NC(=O)C23CCC(C)(C(=O)O2)C3(C)C)no1` (stereo not drawn) gave TRPML1 agonist -1, GRP78 ERSR act -4%, hERG WT inh -22, TSG101-PTAP inh -4%, KCNH2 3.1 block -191* and TRPML1 inh 9.
Screening CC(C)NC(=O)c1cn(C2CCC(NC(=O)C(C)(C)C)CC2)nn1 (stereo not drawn) returned GRP78 ERSR act -3%.
CCC[N+](C)(C)c1ccc(/C=C/c2ccnc3ccccc23)cc1 was read as TRPML1 agonist 0 and GRP78 ERSR act -9%.
For COc1ccc(C(CC(=O)O)c2ccc3c(c2)OCO3)cc1 (stereo not drawn) the results were TRPML1 agonist -1, GRP78 ERSR act -2%, hERG WT inh 8, TSG101-PTAP inh -2%, KCNH2 3.1 block 10 and TRPML1 inh 15.
For OCC1O[C@H]([S-])[C@H](O)[C@@H](O)[C@@H]1O.[Au+] (stereo partly drawn) the results were GRP78 ERSR act -4%.
`Cc1ccc(Nc2ncccc2C(=O)NCc2cccs2)c(C)c1` gave TRPML1 agonist 5, GRP78 ERSR act 2%, hERG WT inh -13, TSG101-PTAP inh -4% and TRPML1 inh 3.
For O=C(NCCc1ccncc1)Nc1ccc(Cl)c(Cl)c1 the results were TRPML1 agonist -1, GRP78 ERSR act -3%, hERG WT inh -13, TSG101-PTAP inh 0%, KCNH2 3.1 block -82* and TRPML1 inh -8.
COc1cccc(-c2cc(C(=O)Nc3cnn(Cc4ccc(Cl)cc4Cl)c3)no2)c1 was read as TRPML1 agonist 1, GRP78 ERSR act -3% and TRPML1 inh -10.
`O=C(CN1C(=O)c2ccccc2C1=O)NCC1Cc2cccc(-c3ncccn3)c2O1` (stereo not drawn) gave GRP78 ERSR act 0%.
`CN(C)CCNc1oc(COc2ccc(-c3ccccc3)cc2)nc1C#N` gave TRPML1 agonist 0, GRP78 ERSR act 4%, hERG WT inh 37, TSG101-PTAP inh -4%, KCNH2 3.1 block -72* and TRPML1 inh 8.
`C=CCn1c(-c2csc(-c3ccc(Cl)cc3)n2)n[nH]c1=S` gave TRPML1 agonist 0, GRP78 ERSR act -2%, hERG WT inh -187*, TSG101-PTAP inh -4%, KCNH2 3.1 block -195* and TRPML1 inh 75.
For C[C@H](CO)N1C[C@H](C)[C@@H](CN(C)Cc2ccccc2)Oc2c(NC(=O)Cc3ccccc3)cccc2C1=O the results were TRPML1 agonist -1, GRP78 ERSR act -4%, hERG WT inh -1, TSG101-PTAP inh -4%, KCNH2 3.1 block -8 and TRPML1 inh 4.
